In the library only some 0.45% were active in any assay of this set; here they are far more common.
a7 integrin act: qHTS for Activators of Integrin-Mediated Alleviation for Muscular Dystrophy | alpha7betagal myoblasts, beta-gal FDG fluorescence, 48 h | Potency, µM (series often up to 38.3 µM), inactives show at the top dose activation, actives largely listed as activators | 350,000 tested, 0.064% active | AID 624291, 2012;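 also: potency is read from the fitted curve at half-maximal effect; 100% = response of the positive control SU9516; nearly all actives have a fitted effect of over 60% in size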
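Alpha7betagal+/- myoblasts (passage 13) were plated 16-24 hr, then exposed to compounds (1:260 dilution of DMSO stock) for 48 hours at 37C. After MPER lysis, β-galactosidase reporter activity was read as FDG fluorescence (ex 480/em 540) after 30 minutes.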
CBFb-RUNX1 inh: qHTS Assay for Compounds Blocking the Interaction Between CBF-beta and RUNX1 for the Treatment of Acute Myeloid Leukemia. AlphaScreen CBFb-His/RUNX1-biotin binding, biochemical. Potency, µM (top dose mostly 59.8 µM), for inactives: at the highest dose activity, negative = inhibition, actives largely listed as inhibitors. 230,000 tested, under 10 active; also: % of control where 0% means no effect
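Interaction loss through any mechanism counts as activity. Pre-formed complex of His-CBF-beta and biotin-RUNX1 (30 nM apiece) is incubated with compound 15 min, then with 50 ng nickel and 50 ng streptavidin beads for 90 min before AlphaScreen detection.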
TR SRC2 fluor cs: Total Fluorescence Counterscreen for Inhibitors of the Interaction of Thyroid Hormone Receptor and Steroid Receptor Coregulator 2. 280,000 tested, 0.29% active. TRb/SRC2 Texas Red total fluorescence interference. Potency, µM (top dose mostly 106 µM), for the others: at the highest dose fluorescence change, negative = quenching. AID 1479, 2009; active = well fitted curve in either direction with a large enough effect; inconclusive = small, poorly fitted or top-dose-only effect; also: potency is read from the fitted curve at half-maximal effect; % is scaled to controls: 0 for no effect and ±100 for the full control effect
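Human TRβ ligand-binding domain (0.6 uM) and Texas Red SRC2 peptide (20 nM) in Tris buffer with 1 uM T3 and 5% DMSO were incubated with pinned compound for 5 hr at ambient temperature. Total fluorescence was computed as S + 2P (555/632 nm).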
TRb SRC2 PPI: qHTS for Inhibitors of the Interaction of Thyroid Hormone Receptor and Steroid Receptor Coregulator 2; TRbeta-SRC2 peptide binding, fluorescence polarization; receptor liganded with 1 µM T3; Potency, µM (titrated, usually from 106 µM), inactives show at the top dose activity change, negative = inhibition, most hits filed as inhibitors; 280,000 tested, 0.065% active;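 also: potency is read from the fitted curve at half-maximal effect; plate controls were bound peptide for no effect and peptide without receptor for full effect; nearly all actives have a fitted effect of over 50% in size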
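Human TRb ligand-binding domain (0.6 uM) is mixed with 20 nM Texas Red SRC2 peptide and 1 uM T3; after compound addition and 5 hr at ambient temperature, polarization is measured and normalized to unbound and bound controls.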
RGS12 GoLoco inh: qHTS Assay for Inhibitors of RGS12 GoLoco Motif Activity (Red Fluorophore) | AID 880, 2007 | Potency, µM (series often up to 61.6 µM), for the others: at the highest dose activity, negative = inhibition, usual class: inhibitors | Guanine nucleotide-binding protein G(i) subunit alpha-1 (Homo sapiens), P63096 | 230,000 tested, 0.44% active | Gai1:RGS12 GoLoco peptide FP, rhodamine, 10 min; active = well fitted inhibition curve with a large enough effect, not every such curve was filed as active; inactive = no such curve, though single readings can be large or run the other way; also: potency is read from the fitted curve at half-maximal effect; % is scaled to controls: 0 for no effect and ±100 for the full control effect; nearly all actives have a fitted effect of over 30% in size
ERG Ets-DNA blk: qHTS for Small Molecule Inhibitors of the ERG Ets/DNA interaction; fluorescence polarization, His-ERG Ets domain / labelled DNA; Potency, µM (doses to about 76.9 µM), for the others: top-dose FP activity, negative = inhibition, hits mostly inhibitors; 370,000 tested, 0.028% active; AID 624246, 2012; active = well fitted inhibition curve with a large enough effect in the polarisation, with a control signal flat; inconclusive = small, poorly fitted or top-dose-only effect, or effect the other way, or a change in a side signal; inactive = no such curve, though single readings can be large or run the other way; the % refers to the polarisation;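 also: polarization taken with two DNA probes labelled with fluorescein and Texas red; potency is read from the fitted curve at half-maximal effect; % of control where 0% means no effect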
Target sequence (P11308 whole entry, looked up, the tested form may be a part): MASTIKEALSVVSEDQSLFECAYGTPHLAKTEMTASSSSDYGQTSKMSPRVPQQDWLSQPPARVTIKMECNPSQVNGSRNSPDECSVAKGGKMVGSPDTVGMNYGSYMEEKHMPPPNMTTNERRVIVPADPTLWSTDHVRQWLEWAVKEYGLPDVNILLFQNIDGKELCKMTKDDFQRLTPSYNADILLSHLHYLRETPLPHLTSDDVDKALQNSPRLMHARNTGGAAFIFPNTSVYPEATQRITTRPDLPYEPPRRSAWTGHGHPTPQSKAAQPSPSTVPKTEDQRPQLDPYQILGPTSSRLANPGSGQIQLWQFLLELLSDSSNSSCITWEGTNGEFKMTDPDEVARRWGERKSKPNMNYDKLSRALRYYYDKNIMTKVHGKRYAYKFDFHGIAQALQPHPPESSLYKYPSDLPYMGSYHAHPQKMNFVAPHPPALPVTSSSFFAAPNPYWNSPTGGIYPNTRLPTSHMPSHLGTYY
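His-tagged ERG Ets domain (1 uM in the protein solution; 300mM KCl, 50mM Tris-HCl, 1mM EDTA, 1mM DTT, pH 7.5) received compound, then a probe mix of 5 nM fluorescein-DNA and 100nM Texas-615-DNA. Fluorescence polarization was read for both dyes.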
Numbers without * were called inactive; i = inactive; ? = inconclusive; nt = no result given; [ ] = remark or other dose. Unless noted, calls follow the shape of the dose curve; as a rule, active = well fitted curve in the direction sought with a large enough effect; inconclusive = small, poorly fitted or top-dose-only effect, or another doubt; inactive = no such curve, though single readings can be large; an effect the other way counts as inactive or inconclusive.

SMILES	a7 integrin act	CBFb-RUNX1 inh	TR SRC2 fluor cs	TRb SRC2 PPI	RGS12 GoLoco inh	ERG Ets-DNA blk
CC1(C(=O)O)NCCc2cc(O)c(O)cc21 (configuration not stated)	nt	?	-4%	4%	-8%	nt
O=S(=O)(O)c1ccc(N=Nc2c(O)ccc3cc(S(=O)(=O)O)ccc23)cc1	nt	nt	?	17%[201 µM]	nt	nt
Cc1ccccc1C(=O)Nc1nnc(SC(C)C)s1	10µM*	-10%	0%	-9%	i	5%
Cc1ccc(-c2nc(N)s[n+]2-c2ccccc2)cc1	-9%	-2%	-1%[53 µM]	2%[53 µM]	3.5µM*	5%
CC(C)=CCC[C@](C)(O)C1CC[C@]2(C)[C@@H]1CC[C@@H]1[C@@]3(C)CCC(=O)C(C)(C)[C@@H]3CC[C@]12C (some centres not stated)	nt	-1%	-3%	7%	nt	nt
COc1cc(NCCCC(C)N)c2ncccc2c1 (configuration not stated)	-49%	nt	45µM*[fluorescent]	28µM*	28µM*	?
O=C(COc1ccccc1)Nc1nnc(S(=O)(=O)Nc2ccccc2)s1	0%	nt	0.05µM*[quencher]	-22%	nt	0%
CCC(O)OCCCOC (configuration not stated)	nt	nt	-1%[201 µM]	-5%[201 µM]	nt	nt
CN1/C(=C\C=[N+](C)c2ccccc2)C(C)(C)c2ccccc21	?	-3%	17%	17%	4µM*	nt
CC(C(=O)Nc1ccc(C#N)cc1)N(C)CC(=O)Nc1cccc(F)c1 (configuration not stated)	4µM*	-19%	-2%	2%	-3%	-6%
O=C(O)c1ccc2cc(-c3ccc(O)c(C45CC6CC(CC(C6)C4)C5)c3)ccc2c1	nt	-6%	-5%	14%	1%	nt
NC(=Nc1ccc(Cl)cc1)c1ccccc1	0%	-17%	-2%	4%	-3%	-1%
COC(=O)c1cc2sc(C)cc2n1Cc1nc(-c2cccc(Br)c2)oc1C	nt	nt	2%	0%	nt	-4%
COC(=O)c1c(Cl)c2n3ccccc3c(C)c(-c3ccccc3)c-2c1C(=O)OC	3%	-14%	9%	-9%	14µM*	8%
Cc1ccc(/C=C2/SC(=O)NC2=S)o1	28%	nt	-12%	-25%	5µM*	-9%
CCc1nn(CC(=O)Nc2c(C)cc(C)cc2C)c(=O)c2cc3sccc3n12	nt	nt	0.28µM*[quencher]	1%	nt	-4%
CC1CCN(S(=O)(=O)c2ccc(S(=O)(=O)N3CCCC3)cc2)CC1	8.9µM*	nt	nt	nt	nt	3%
Cc1ccc(NCN2C(=O)C3C4C=CC(C4)C3C2=O)cc1 (configuration not stated)	-3%	8%	-1%	-7%	8%	0%
C/C=C/C/C=C\CCCCCCCCOC(C)=O	nt	nt	1%[201 µM]	-1%[201 µM]	nt	nt
CC1=NC(=O)C(N=Nc2cccc(O)c2)N1c1ccccc1 (configuration not stated)	-20%	?	-7%	-1%	16µM*	-3%
Cc1cc(NC(=O)Nc2ccc(Cl)cc2)no1	35%	nt	nt	nt	nt	7%
C[C@H]1Cc2c(-c3ccccc3)nc3c(c2CO1)CN(C(=O)c1ccco1)CC3	nt	6%[13.1 µM]	-4%[11.2 µM]	-2%[11.2 µM]	3%[14.2 µM]	nt
CCCOc1ccc(N2C(=O)CC(N(CCc3ccc(OC)c(OC)c3)C(=S)Nc3ccccc3)C2=O)cc1 (configuration not stated)	-48%	-6%	0.5µM*[quencher]	?	2%	-11%
Cc1cc(=O)oc2c(CN3CCCC3)c(O)c(Cl)cc12	42%	nt	nt	nt	nt	-16%
COC(=O)C1=C(C(=O)OC)[C@@H]2N(C)c3ccccc3[C@@]23C[C@@H](C(=O)OC)N(S(=O)(=O)c2ccc(C(F)(F)F)cc2)C3=N1	nt	-6%[13.1 µM]	1%[11.2 µM]	6%[11.2 µM]	3%[14.2 µM]	nt
SMILES	a7 integrin act	CBFb-RUNX1 inh	TR SRC2 fluor cs	TRb SRC2 PPI	RGS12 GoLoco inh	ERG Ets-DNA blk
COc1cccc2c1C(=O)c1c(O)c3c(c(O)c1C2=O)C[C@@](O)(C(=O)CO)C[C@@H]3O[C@@H]1C[C@H](N)[C@H](O)[C@H](C)O1	nt	-10%	45µM*[fluorescent]	25µM*	11µM*	nt
CCCCCC(N)=O	nt	21%[21.7 µM]	-2%	4%	-9%	18%
COc1cccc(CNCCCSc2nnnn2C)c1	nt	nt	1000µM*[quencher]	-21%	nt	0%
CCCCCC1CCC(=O)O1 (configuration not stated)	nt	nt	-4%[201 µM]	7%[201 µM]	nt	nt
CC(C)CCOc1ccc(C2N=C(N)Nc3nc4ccccc4n32)cc1 (configuration not stated)	nt	nt	40µM*[quencher]	-16%	nt	5%
COC(=O)C(C)Sc1nnc2cc(C)c3cc(C)cc(C)c3n12 (configuration not stated)	nt	nt	0.071µM*[quencher]	-29%	nt	3%
Cc1cc(N)ccc1N1CCCC1	-22%	-6%	45µM*[fluorescent]	40µM*	14µM*	?
O=C(NCCc1ccccc1)c1ccc2nc(-c3ccco3)c(-c3ccco3)nc2c1	3%	?	28µM*[quencher]	9%	-5%	4%
c1cc(CN2CCCNCCNCCCNCC2)ccc1CN1CCCNCCNCCCNCC1	nt	27%	1%	1%	nt	nt
O=[N+]([O-])c1ccc(COc2cccc(CNc3ccc(F)cc3)c2)cc1	14%	-1%	1%	-1%	0%	11%
CCS(=O)(=O)N1CCN(c2ccc([N+](=O)[O-])c(NCC3CCCO3)c2)CC1 (configuration not stated)	10µM*	-2%	-2%	-2%	6%	0%
COC(=O)c1ccc(NS(=O)(=O)c2ccc3[nH]c4c(c3c2)CCCC4)cc1	nt	nt	28µM*[quencher]	-5%	nt	0%
CC1CCc2noc(NC(=O)c3ccccc3[N+](=O)[O-])c2C1 (configuration not stated)	nt	nt	22387µM*[quencher]	-10%	nt	-1%
CC1=C(C(=O)Nc2ccc(C)cc2C)C(c2ccccc2F)n2nc(SCC(=O)c3ccc(C)cc3)nc2N1 (configuration not stated)	nt	nt	0.032µM*[quencher]	-18%	nt	-3%
O=C(O)C1C2CCC(O2)C1C(=O)Nc1ccc(O)cc1 (configuration not stated)	-6%	-4%	-6%	2%	16µM*	-3%
C=C(C)C(=O)OCCC[Si](OC)(OC)OC	nt	nt	3%[201 µM]	2%[201 µM]	nt	nt
C=C(C)C(=O)OCCCCCCCCCCCC	nt	nt	-2%[201 µM]	-2%[201 µM]	nt	nt
CCc1cccc(C)c1N(C(=O)CS(=O)(=O)O)[C@@H](C)COC	nt	nt	-3%[201 µM]	8%[201 µM]	nt	nt
CCn1c(C)[n+](Cc2ccccc2)c2ccc(C(=O)OC)cc21	10%	-7%	-1%	1%	1.3µM*	-1%
COc1cc(N(C)C)cc(CN(C)CCc2ccc([N+](=O)[O-])cc2)c1O	nt	nt	-16%	?	nt	nt
CCn1c(CN2CCCCC2)nc2cc(NC(=O)COc3ccccc3C(C)(C)C)ccc21	nt	nt	282µM*[quencher]	-21%	nt	-3%
O=C1C(Cl)=C(Nc2ccc3cn[nH]c3c2)C(=O)c2ccccc21	-60%	?	-13%	-7%	7.9µM*	-3%
